Records with an inconclusive call do not appear. Active and inactive are the calls of the source. Unless noted, the call rests on the fitted dose curve; in most records, active means well fitted curve in the direction sought with a large enough effect in the repeat runs; inconclusive means weak or mixed curves; inactive means no such curve, though single readings can be large; an effect the other way counts as inactive or inconclusive.
What was measured:
[1] = qHTS assay to identify small molecule antagonists of the estrogen related receptor (ERR) signaling pathway from Tox21 library - cell viability counter screen (AID 1224834); further: nearly all actives have a fitted effect of over 30% in size
Method in brief: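 CellTiter-Fluor fluorescence, read after 30 min at 37 C, measures viability of ERR cells. Cells plated at 2,000/well and incubated 6 h before pin-tool compound addition, then exposed 17.5 hours at 37 C.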

[2] = qHTS assay to identify small molecule agonists of the constitutive androstane receptor (CAR) signaling pathway - cell viability counter screen (AID 1224836); further: series mostly up to about 92 µM; nearly all actives have a fitted effect of over 45% in size
Method in brief: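 HepG2 cells stably carrying hCAR and a CYP2B6-2.2kb reporter; 15-concentration compounds plus PK11195 (final 0.75 uM), 23 hr at 37 C/5% CO2. Viability read by CellTiter-Fluor fluorescence.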

[3] = qHTS assay to identify small molecule antagonists of the constitutive androstane receptor (CAR) signaling pathway - cell viability counter screen (AID 1224837); further: series mostly up to about 92 µM; nearly all actives have a fitted effect of over 45% in size
Method in brief: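 Cytotoxicity counter-screen: CellTiter-Fluor fluorescence after 23 h compound exposure (15-point qHTS) in double-stable HepG2-CYP2B6-hCAR cells, with 50 nM CITCO added.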

[4] = target: Nuclear receptor subfamily 1 group I member 3 (Homo sapiens) (UniProt Q14994); assay: qHTS assay to identify small molecule antagonists of the constitutive androstane receptor (CAR) signaling pathway (AID 1224838);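 further: HepG2 cells stably expressing hCAR with CYP2B6 luciferase reporter stimulated by CITCO; nearly all actives have a fitted effect of over 40% in size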
Method in brief: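 Antagonism measured as luciferase signal (ONE-Glo, 30 min, room temperature) in CAR-stimulated cells: HepG2-CYP2B6-hCAR double-stable line exposed 24 hr at 37 C to compound in a 15-point series plus 50 nM CITCO.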

[5] = target: Nuclear receptor subfamily 1 group I member 3 (Homo sapiens) (UniProt Q14994); assay: qHTS assay to identify small molecule agonists of the constitutive androstane receptor (CAR) signaling pathway (AID 1224839); further: nearly all actives have a fitted effect of over 15% in size; further: potency means the concentration at half of the fitted maximal effect;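 on activation: HepG2 cells stably carrying human CAR and a CYP2B6 luciferase reporter; series mostly up to about 92 µM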
Method in brief: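 HepG2 cells stably co-transfected with hCAR and a CYP2B6-2.2kb luciferase reporter; compounds at 15 concentrations with 0.75 uM PK11195 present. After 24 hr at 37 C, luciferase read by ONE-Glo luminescence.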

[6] = qHTS assay to identify small molecule antagonists of the estrogen related receptor signaling pathway with the pleiotropic PPARgamma coactivator (PGC) from Tox21 10K library - cell viability counter screen (AID 1224840; active means well fitted cell-killing curve with a large enough effect in the repeat runs, not every such curve was filed as active; further: nearly all actives have a fitted effect of over 40% in size)
Method in brief: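 Counter-screen for cytotoxicity: after 17.5 h compound exposure at 37 C, CellTiter-Fluor reagent added to PGC/ERR cells for 30 min and fluorescence read. Cells were seeded at 2,000 per well 6 h before dosing.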

[7] = target: Thyrotropin receptor (Homo sapiens) (UniProt P16473); assay: qHTS assay to identify small molecule agonists of the thyroid stimulating hormone receptor (TSHR) signaling pathway (AID 1224843; calls by dose curve; further: nearly all actives have a fitted effect of over 45% in size)
Method in brief: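 Agonist-mode screen: TSHR HEK293 cells received test chemicals for half an hour at room temperature, then HTRF cAMP detection reagents for one hour prior to fluorescence measurement. Each chemical ran as a 15-concentration series, triplicated.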

[8] = qHTS assay to identify small molecule agonists of the hypoxia (HIF-1) signaling pathway - cell viability counter screen (AID 1224844; calls by dose curve; further: nearly all actives have a fitted effect of over 50% in size)
Method in brief: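 Cytotoxicity measured by CellTiter-Glo ATP luminescence in the wells also read for beta-lactamase signal. Cells were HRE-bla ME-180 (2,000/well, 0.5% dialyzed FBS), exposed to compounds for 17 h at 37C.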

[9] = qHTS assay to identify small molecule agonists of the hypoxia (HIF-1) signaling pathway (AID 1224846; active means well fitted activation curve with a large enough effect in the signal ratio in the repeat runs, not every such curve was filed as active; the % refers to the signal ratio)
Method in brief: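 Compounds added to ME-180 cells carrying hypoxia-response-element beta-lactamase reporter (0.5% dialyzed FBS, 5 h preplating), 17 h at 37C; agonist activity detected by CCF4-AM B/G FRET read-out.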

[10] = qHTS assay to identify small molecule agonists of H2AX - cell viability counter screen (AID 1224847; calls by dose curve; further: top concentration of the series differs between compounds; nearly all actives have a fitted effect of over 30% in size)
Method in brief: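 CHO-K1 cells plated overnight at 37C, then exposed 3 h at 37C to compounds at 15 concentrations (0.76% DMSO final). Viability by CellTiter-Glo luminescence after 30 min at room temperature.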

[11] = qHTS RealTime-Glo MT Cell Viability Assay in HEK293 cells - 32 hour (AID 1224868); further: top concentration of the series differs between compounds; nearly all actives have a fitted effect of over 50% in size
Method in brief: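 Quantitative high-throughput screen of the Tox21 10K library in HEK293: cells and RealTime-Glo reagents plated together, compound added at 5 h, luminescence monitored through 40 h at 37 C.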

[12] = qHTS RealTime-Glo MT Cell Viability Assay in HepG2 cells - 40 hour (AID 1224870); further: nearly all actives have a fitted effect of over 50% in size
Method in brief: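 HepG2 cells (600/well) mixed with RealTime-Glo MT reagent, settled 5 h at 37 C/5% CO2 before compound addition. Nonlytic NanoLuc luminescence from viable-cell prosubstrate reduction read repeatedly during 40 h treatment at 37 C.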

[13] = qHTS assay to identify small molecule antagonists of the estrogen related receptor signaling pathway with the pleiotropic PPARgamma coactivator (PGC) from Tox21 10K library (AID 1224841; call rule not given here; further: series mostly up to about 92 µM; actives are mostly falling curves and most rising ones were filed inactive; nearly all actives have a fitted effect of over 50% in size)
Method in brief: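 Luminescence (One-Glo, 30 min at room temperature) after 18 h compound treatment at 37 C of PGC/ERR reporter cells plated at 2,000 cells/well and settled 6 h beforehand.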

[14] = qHTS assay to identify small molecule agonists of the estrogen related receptor signaling pathway with the pleiotropic PPARgamma coactivator (PGC) from Tox21 10K library (AID 1224842); further: nearly all actives have a fitted effect of over 15% in size
Method in brief: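 PGC/ERR reporter cell line, 2,000 cells per well, incubated 6 h at 37 C before 23 nL compound in DMSO was added. After 18 h at 37 C, One-Glo luminescence read following 30 min at room temperature.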

[15] = qHTS assay to identify small molecule agonists of H2AX (AID 1224845; active means well fitted activation curve with a large enough effect in the signal ratio in the repeat runs, not every such curve was filed as active; the % refers to the signal ratio)
Method in brief: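 Wild-type CHO-K1 cells, plated overnight, exposed 3hr at 37C to 15 concentrations (0.76% DMSO final). Lysed, then HTRF anti-pH2AX (S139) cryptate and anti-H2AX-d2 antibodies, 24 hr room temperature; 665/620 nm emission read.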

[16] = qHTS assay to identify small molecule antagonists of the estrogen related receptor (ERR) signaling pathway from Tox21 library (AID 1224848); further: nearly all actives have a fitted effect of over 50% in size
Method in brief: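 Quantitative high-throughput format: ERR reporter cells (2,000/well) pre-incubated 6 h, treated 18 h at 37 C with compounds in DMSO alongside positive and negative controls, then read by ONE-Glo luminescence.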

[17] = qHTS assay to identify small molecule agonists of the estrogen related receptor (ERR) signaling pathway from Tox21 library (AID 1224849; calls by dose curve; further: nearly all actives have a fitted effect of over 15% in size)
Method in brief: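 Luminescent agonist read-out (One-Glo, 30-minute room-temperature incubation) following 18-hour compound treatment at 37 C of the ERR cell line, which had been plated 6 hours before dosing.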

[18] = qHTS RealTime-Glo MT Cell Viability Assay in HepG2 cells - 24 hour (AID 1224867); further: nearly all actives have a fitted effect of over 50% in size
Method in brief: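 Compound treatment began 5 h after plating HepG2 cells (600/well) with NanoLuc luciferase and prosubstrate. Plates stayed at 37 C for 40 h; luminescence was captured at six time points, 0 h through 40 h.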

[19] = A CellTox Green Cytotoxicity Assay to monitor cytotoxicity in HEK293 cells - 0 hour (AID 1224869); further: nearly all actives have a fitted effect of over 50% in size
Method in brief: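 Fluorescence from a DNA-binding dye excluded by viable cells was measured repeatedly in the same HEK293 wells (600 cells/well) during continuous compound exposure at 37 C. Each assay gives one read point: 0, 8, 16, 24, 32 or 40 h.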
On the % scale 0 is the no-effect control and ±100 the full control effect.

Chain of Nuclear receptor subfamily 1 group I member 3 (Homo sapiens) (Q14994 whole entry, looked up): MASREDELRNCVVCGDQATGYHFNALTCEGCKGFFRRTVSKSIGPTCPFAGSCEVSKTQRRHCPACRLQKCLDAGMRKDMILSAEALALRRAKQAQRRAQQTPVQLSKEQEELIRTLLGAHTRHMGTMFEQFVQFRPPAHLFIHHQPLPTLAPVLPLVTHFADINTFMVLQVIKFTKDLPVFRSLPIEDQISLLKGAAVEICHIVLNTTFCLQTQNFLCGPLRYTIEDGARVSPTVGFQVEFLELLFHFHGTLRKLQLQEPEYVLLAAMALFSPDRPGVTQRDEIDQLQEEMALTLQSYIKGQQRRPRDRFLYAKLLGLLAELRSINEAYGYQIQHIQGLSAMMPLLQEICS
Chain of Thyrotropin receptor (Homo sapiens) (P16473 whole entry, looked up): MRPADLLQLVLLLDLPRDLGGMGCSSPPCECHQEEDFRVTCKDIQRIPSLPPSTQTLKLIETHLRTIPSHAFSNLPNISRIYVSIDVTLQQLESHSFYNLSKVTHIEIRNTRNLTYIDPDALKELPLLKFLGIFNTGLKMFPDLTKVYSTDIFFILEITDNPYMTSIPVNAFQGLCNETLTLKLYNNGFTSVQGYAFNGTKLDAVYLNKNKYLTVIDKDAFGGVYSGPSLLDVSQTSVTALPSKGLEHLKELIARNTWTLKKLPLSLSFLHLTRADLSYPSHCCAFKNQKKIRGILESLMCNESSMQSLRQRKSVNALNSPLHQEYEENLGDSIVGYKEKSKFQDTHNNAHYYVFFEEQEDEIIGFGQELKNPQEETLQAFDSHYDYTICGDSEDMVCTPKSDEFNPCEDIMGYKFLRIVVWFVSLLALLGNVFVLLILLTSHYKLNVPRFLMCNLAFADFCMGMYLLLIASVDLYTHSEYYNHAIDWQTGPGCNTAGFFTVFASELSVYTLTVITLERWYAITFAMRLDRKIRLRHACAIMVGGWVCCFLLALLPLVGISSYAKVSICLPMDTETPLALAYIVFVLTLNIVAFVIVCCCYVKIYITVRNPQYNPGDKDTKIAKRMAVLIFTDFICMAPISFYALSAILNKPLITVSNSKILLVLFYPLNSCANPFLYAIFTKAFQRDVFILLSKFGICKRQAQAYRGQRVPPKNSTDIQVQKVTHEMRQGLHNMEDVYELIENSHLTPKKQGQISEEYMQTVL

Cc1ccc(-c2ccccc2C#N)cc1
inactive: Potency [1] | outcome [2] | outcome [3] | Potency [4] | Potency [5] | outcome [6] | Potency [7] | Potency [8] | outcome [9] | outcome [10] | Potency [11] | Potency [12]

Cc1nc(C2CCCCC2)c(-c2ccc(S(N)(=O)=O)c(F)c2)o1
inactive: Potency [1] | outcome [2] | outcome [3] | Potency [4] | Potency [5] | outcome [6] | Potency [13] | Potency [14] | Potency [7] | Potency [8] | Potency [15] | outcome [9] | outcome [10] | Potency [16] | outcome [17] | outcome [18] | outcome [19] | Potency [12]

CCN1CCOCC1
inactive: Potency [1] | outcome [2] | outcome [3] | Potency [4] | Potency [5] | outcome [6] | Potency [8] | Potency [15] | outcome [9] | outcome [10] | outcome [18] | Potency [11] | outcome [19] | Potency [12]

CN1CCN(c2cc3c(nn2)Oc2ccccc2N3C)CC1
inactive: viability change, negative = cytotoxic [1] 4.08% [at 19 µM] | viability change, negative = cytotoxic [2] -2.12% [at 19 µM] | activity change, negative = cytotoxicity [3] -0.71% [at 19 µM] | activity, negative = inhibition [4] 125% [at 19 µM] | viability change, negative = cytotoxic [6] 2.34% [at 19 µM] | activation [7] -2.7% [at 19 µM] | activity change, negative = cytotoxicity [8] 1.97% [at 15.8 µM] | activation [9] 0.831% [at 15.8 µM] | activity change, negative = cytotoxicity [10] 0.295% [at 31.6 µM] | activity change, negative = cytotoxicity [18] -0.547% [at 15.8 µM] | activity change, negative = cytotoxic [11] 1.71% [at 15.8 µM] | cytotoxicity [19] -3.85% [at 15.8 µM] | activity change, negative = cytotoxic [12] 1.01% [at 15.8 µM]
active: Potency [5] 5.8 µM

Nc1ccccn1
inactive: Potency [1] | outcome [2] | outcome [3] | Potency [4] | Potency [5] | outcome [6] | Potency [8] | Potency [15] | outcome [10] | outcome [18] | Potency [11] | outcome [19] | Potency [12]

CCC(C(=O)NC(=O)NC(C)=O)c1ccccc1 (stereo unspecified)
inactive: Potency [1] | outcome [2] | outcome [3] | Potency [4] | Potency [5] | outcome [6] | Potency [13] | Potency [14] | Potency [7] | Potency [8] | Potency [15] | outcome [9] | outcome [10] | Potency [16] | outcome [17] | Potency [11] | Potency [12]

CC(C)(C)C(=O)Oc1ccc(S(=O)(=O)Nc2ccccc2C(=O)NCC(=O)O)cc1
inactive: Potency [1] | outcome [2] | outcome [3] | Potency [4] | Potency [5] | outcome [6] | Potency [8] | Potency [15] | outcome [9] | outcome [10] | outcome [18] | Potency [11] | outcome [19] | Potency [12]

CC(COc1ccccc1)NN (stereo unspecified)
inactive: Potency [1] | outcome [2] | outcome [3] | Potency [4] | Potency [5] | outcome [6] | Potency [13] | Potency [14] | Potency [7] | Potency [8] | Potency [15] | outcome [9] | outcome [10] | Potency [16] | outcome [17] | outcome [18] | Potency [11] | outcome [19] | Potency [12]

From PubChem BioAssay (Tox21)
